Data published in PubChem BioAssay (NCI).
About 83,000 compounds went through this panel and 20% of them were active in at least one assay; those are over-represented in the sample as a whole.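 The endpoint reported here, percent growth, reads 100 for growth as untreated, 0 for no net growth and -100 for all cells dead.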 The source made the active and inactive calls. How the source made its calls: active means growth percent below 10; inactive means the rest.

What was measured:
Test in all cases: NCI-60 one-dose screen, 48 h (100 = growth as untreated, 0 = no growth, -100 = all killed)
Details in all cases: 10 µM unless noted
[1] = tested on: RPMI-8226 leukemia
[2] = tested on: OVCAR-8 ovarian
[3] = tested on: OVCAR-5 ovarian
[4] = tested on: OVCAR-4 ovarian
[5] = tested on: SK-OV-3 ovarian
[6] = tested on: IGROV1 ovarian
[7] = tested on: OVCAR-3 ovarian
[8] = tested on: HS 578T breast
[9] = tested on: NCI/ADR-RES ovarian
[10] = tested on: T-47D breast

Measured: growth

N#Cc1c2ccccc2c2n1-c1ccccc1OC(c1ccccc1)C2=O (stereo not given)
inactive: [1] 18.1% | [2] 11.6% | [3] 56.1% | [4] 14.6% | [5] 65.4% | [6] 43% | [7] 41.1% | [8] 40.1% | [9] 14% | [10] 23.2%

CCCCN(CCCC)CCCOC(=O)c1ccc(N)cc1
inactive: [1] 68% | [2] 73% | [3] 97% | [4] 84.2% | [5] 83.3% | [6] 75.8% | [7] 102% | [8] 82.2% | [9] 94.2% | [10] 88%

O=[N+]([O-])c1ccc(Oc2cccc(C(F)(F)F)c2)c([N+](=O)[O-])c1
inactive: [1] 79.3% | [2] 12.7% | [3] 68.1% | [4] 98.2% | [5] 44.5% | [6] 12.3% | [7] 44.9% | [8] 105% | [9] 29.1% | [10] 48%

Cc1ccccc1-c1cc(Cc2ccccc2O)c(=O)[nH]n1
inactive: [1] 78.6% | [2] 91.8% | [3] 118% | [4] 106% | [5] 253% | [6] 86.6% | [7] 100% | [8] 104% | [9] 111% | [10] 200%

O=C(/C=C/c1cccnc1)/C=C/c1cccnc1
inactive: [4] 20.9% | [5] 31% | [9] 32.2%
active: [1] -61.1% | [2] -25.2% | [3] -21.7% | [6] -89.3% | [7] -40.9% | [8] -16% | [10] -2.05%

C[N+]1(CCC[N+]2(C)C[C@@H]3[C@H](C2)[C@@H]2C=C[C@H]3C2)CCOCC1 (stereo not given in full)
inactive: [1] 106% | [2] 104% | [3] 88.9% | [4] 112% | [5] 99.3% | [6] 103% | [7] 116% | [8] 111% | [9] 107% | [10] 109%

CCC(C)CC(CC)NCCN1CCN(C(CC)CC(C)CC)C1=S (stereo not given)
active: [1] -46.2% | [10] -9.85%
inactive: [2] 62.7% | [3] 37.2% | [4] 37.8% | [5] 56.2% | [6] 52.7% | [7] 39.5% | [8] 67.2% | [9] 56.4%

N#Cc1cccc(/C=C(/C(=O)c2ccccc2)c2ccccc2)c1
inactive: [2] 20.4% | [3] 80.4% | [4] 50.9% | [5] 110% | [6] 73.8% | [7] 36.4% | [8] 55.4% | [9] 40.1% | [10] 74.4%
active: [1] -4.62%

O=C1NCN(CCO)CN1
inactive: [1] 85.6% | [2] 99.9% | [3] 101% | [4] 98.5% | [5] 95.4% | [6] 115% | [7] 107% | [8] 96.7% | [9] 102% | [10] 89.9%

O=C(Nc1ccc(Cl)cc1)Nc1ccc(Nc2nncc3ccccc23)cc1
active: [1] 8.62% | [10] -6.32%
inactive: [2] 18.2% | [3] 85.6% | [4] 11.1% | [5] 38.2% | [6] 39.7% | [7] 17.6% | [8] 58.3% | [9] 36.2%
